The record followed here is PubChem BioAssay AID485313 (National Center for Advancing Translational Sciences (NCATS), 2010).

Each structure is given as a SMILES string. Out of some 320,000 compounds screened, about 7,600 (2.4%) were called active. About 3% were inconclusive and are not listed. The sample as a whole holds a higher share of actives than the screen did. Values without a mark were called inactive. The call rests on the fitted dose curve; in most records, active means well fitted activation curve with a large enough effect; inconclusive means small, poorly fitted or top-dose-only effect; inactive means no such curve, though single readings can be large or run the other way.
Potency means the concentration at half of the fitted maximal effect.

This test can be described thus: qHTS Assay for NPC1 Promoter Activators. Further: nearly all actives have a fitted effect of over 60% in size.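 On activation: reporter is driven by a mutant NPC1 promoter; % of control where 0% means no effect.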 The settings on record: Huh7 NPC1 promoter luciferase reporter, 24 h; series mostly up to 9.22 µM; activation: at the top concentration. The gist of the method: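 Compounds in DMSO were transferred onto Huh7 NPC1-luciferase reporter cells pre-incubated 2 h; after 24 h at 37 °C, Amplite reagent was dispensed and luminescence recorded 10 min later.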
On to `CN(Cc1nc2ccccc2s1)C(=O)c1ccc(F)cc1`, for which the “activation” value is 6.01%. As for `CN(C)c1nc(-c2cccnc2)nc(-c2ccc(Cl)cc2)c1C#N`, the “activation” value was -1.1%. Turning to `COc1cc(C(=O)Nc2ncccc2C)ccc1OCC(=O)N1CCOCC1`, the “activation” value was -2.59%. Regarding `COc1ccc(NS(=O)(=O)c2cc(C(=O)Nc3ccccc3C(=O)O)ccc2C)cc1`, the “activation” value was -35.8%. On to `COc1ccc(OC)c(/C=C/C(=O)c2ccc3c(c2)OCO3)c1`, for which the “activation” value was 18.9%. In the case of `O=C(CSc1nnnn1C1CCCC1)N1CCCCC1`, the Potency was 3.55 µM (active).

Regarding `CCc1ccccc1NC(=O)[C@@H]1CCC(=O)N1C1OC(=O)c2c1ccc(OC)c2OC` (stereo partly specified), the “activation” value was -0.58%. Same read-out and setting: the result for `O=C(C(=O)N1CCc2ccccc2C1)N1CCc2ccccc2C1` reads 3.15%. On to `Cc1cc(OCc2cc(C(=O)NCc3cc(C(C)C)no3)no2)cc(C)c1Cl`, for which the Potency is 1.41 µM (active). With `CC(C)(C)NC(=O)Cn1nnc(-c2ccccc2Cl)n1`, the Potency was 3.98 µM (active).

As to `CCOc1ccc(N/C=C/C(=O)c2cc(OC)c(OC)c(OC)c2)cc1`, the “activation” value was -10.5%.

Regarding `CCCCSc1nnc(-c2ccc(C)cc2)o1`, the Potency was 0.794 µM (active). For `CC(C)(C)C(=O)Nc1ccc(-c2cn3cccnc3n2)cc1`, the Potency is 3.16 µM (active). Turning to `O=C(Nc1ccc(NC(=O)c2ccccc2F)cc1)c1ccccc1F`, the “activation” value was -6.42%.

As for `Cc1ccc(Nc2nc(N3CCOCC3)nc(N3CCOCC3)n2)cc1Cl`, the “activation” value was -5.97%. In the case of `Cn1c(NC(=O)c2ccc3c(c2)OCO3)cc(=O)n(C)c1=O`, the “activation” value is -3.07%. With `COc1ccccc1C(CNC(=O)c1cccc(S(=O)(=O)Nc2ccc(F)cc2)c1)N(C)C` (stereo unspecified), the “activation” value was -2.49%. With `Cc1ccccc1Nc1nc(-c2cccnc2)cs1`, the Potency is 1.78 µM (active).

For the molecule `Cc1nc(-c2ccccc2)sc1C(=O)/C=C/N(C)C`, the Potency is 2.82 µM (active). As for `COc1ccc(C(=O)Nc2nc(-c3ccc(S(=O)(=O)N4CCOCC4)cc3)cs2)cc1`, the “activation” value is -2.62%. Turning to `COc1cccc(OCCOc2cccc(/C=N/n3cnnc3)c2)c1`, the Potency is 3.98 µM (active).

With `CS(=O)(=O)n1nc(-c2ccccc2)nc1NCc1ccco1`, the “activation” value was 0.536%. With `COc1ccccc1C(=O)NC(=O)COC(=O)C1CC1`, the “activation” value is 2.15%. As for `Cc1nnc2n1N=C(c1ccccc1)CS2`, the “activation” value was -2.53%.

As to `CCN(CC(=O)Nc1ccc(OC)cc1)C(=O)c1ccc(=O)n(Cc2ccccc2)n1`, the “activation” value was -0.115%. Still for that read-out and setting: to `COc1ccc(Cc2nc3ccc(C(=O)NCC4CCOCC4)cc3o2)cc1OC` belongs 10.3%.

For the molecule `COc1cc(OC)cc(-c2nnc(N(C)C(=O)c3ccncc3)s2)c1`, the “activation” value was -5%. For the molecule `N#CC(=C1SC=CS1)c1nc(-c2ccccc2)cs1`, the “activation” value is 18.5%.

On to `Cc1ccc(NC(=O)Nc2ccccc2)c(Br)c1`, for which the Potency was 3.55 µM (active).

Turning to `COc1ccc(Cn2c(O)c(/C=C3/C=CC=N3)c(=O)[nH]c2=O)cc1`, the “activation” value was 3.01%.

`Cc1cc(Cl)c2oc(C(=O)N(C)C(C)c3ccccn3)c(C)c2c1` (stereo unspecified): the “activation” value was 21.6%. For the molecule `CCN1C(=O)[C@@H]2[C@@H](c3ccc(-c4cccc(Cl)c4)cc3)N3CCC[C@@]3(C(=O)OC)[C@@H]2C1=O`, the “activation” value was -0.11%.

As for `O=C(O)c1cc(S(=O)(=O)Nc2ccc3cn[nH]c3c2)ccc1Br`, the “activation” value is 1.48%. Same read-out and setting: the result for `CCCNS(=O)(=O)c1ccc(CCC(=O)NCc2cccnc2)cc1` reads -2.07%; that for `COc1ccccc1-n1ccnc1SCC(=O)NC(C)(C)C`, -0.961%. On to `Cc1c(C(C)CCCO)oc(=O)c2c1Oc1c(C)c(C(C)C[C@@H](C)O)oc(=O)c1C2` (stereo partly specified), for which the “activation” value was 1.57%. On the same count and under the same terms, the result for `O=C(NCCSc1ncc(-c2ccccc2)[nH]1)c1ccco1` reads 15.1%; that for `Cc1cc(C(=O)COC(=O)CCCN2C(=O)c3ccccc3C2=O)c(C)n1C`, -1.36%; that for `CCOc1ccc(S(=O)(=O)NCCC(=O)NCC2CCCO2)cc1` (stereo unspecified), -2.23%. As for `CCN(CC)C(=O)c1sc2nc(-c3ccccc3)ccc2c1N`, the Potency is 1.58 µM (active). In the case of `Cc1ccccc1-c1cc(C(=O)NCc2cccs2)n(CC2CC(c3cccnc3)=NO2)n1` (stereo unspecified), the “activation” value was 15.3%. On the same count and under the same terms, the result for `COc1ccc(-c2nnc(SC(C)C(=O)NC3CC3)o2)cc1` (stereo unspecified) reads -0.432%.

Take `CN1CCN(c2ccc(NC(=O)c3ccc4c(c3)OCCO4)cc2Cl)CC1`: the Potency is 3.55 µM (active). `O=C(CCc1nc(-c2ccccc2)no1)Nc1cccc(C(=O)NC2CC2)c1`: the “activation” value was -0.65%. Same read-out and setting: to `O=C(CN(C(=O)c1csnn1)c1ccc(Br)cc1)NC1CCCC1` belongs 1.31%.

On to `Cc1ccnc(NC(=O)CCCOc2ccccc2)c1`, for which the “activation” value is -5.09%. Same read-out and setting: to `O=C(NCCCc1ccccc1)c1cc(COc2c(F)cccc2F)on1` belongs 24.8%. With `O=C(Nc1ccc2c(c1)OCO2)c1ccc(N2C(=O)c3ccccc3C2=O)cc1`, the “activation” value was 3.6%. The same measure, in the same setting: the result for `CN(C(=O)CSc1nnc(C2CC2)n1C)C1CCCc2ccccc21` (stereo unspecified) reads -0.553%. `CC(C)N(C(=O)CSc1nnc(NC2CC2)s1)c1ccccc1`: the “activation” value was 0.279%. As to `CCN(CC(=O)NCc1cccs1)C(=O)/C=C/c1ccc(C)cc1`, the “activation” value was -0.296%. Consider `COc1ccc(NC(=S)N2CCCC(CO)C2)c(OC)c1` (stereo unspecified), for which the “activation” value is -1.51%. On the same count and under the same terms, to `COc1ccc(N2C(=O)/C(=C\c3ccco3)N=C2SCC(N)=O)cc1Cl` belongs -3.08%; to `O=C(COC(=O)C1(c2ccc(F)cc2)CCCC1)N1CCNC1=O`, 0.411%. In the case of `C/C(=N\NC(=S)Nc1ccc(C)cc1)c1cc2ccccc2o1`, the “activation” value is -1.99%. Regarding `CCOC(=O)c1ccc(NC(=O)Cc2cccs2)cc1`, the Potency was 3.55 µM (active).

Take `COc1cc(OC)cc(C(=O)OCC(=O)Nc2ccc(F)cc2F)c1`: the “activation” value is -1.57%. For `CCOC(=O)[C@@H]1[C@H]2COc3ccc(Br)cc3[C@H]2N2C(=O)N(c3ccc(Cl)cc3)C(=O)[C@@]12C`, the “activation” value is -2.71%. Turning to `O=C(NCC1CCCO1)c1ccc(S(=O)(=O)Nc2ccc(F)cc2)cc1` (stereo unspecified), the “activation” value is 2.02%. Regarding `O=C(Nc1cccc([N+](=O)[O-])c1)c1ccc2c(c1)OCO2`, the “activation” value was 23.5%. With `c1ccc2sc(NN=C3CCCC3)nc2c1`, the Potency was 1.41 µM (active).

For `CC1(NC(=O)CCS(=O)(=O)c2ccc(Cl)cc2)CCS(=O)(=O)C1` (stereo unspecified), the “activation” value was -0.873%. On the same count and under the same terms, to `Cc1ccc(C(=O)/C=C/Nc2ccc(S(=O)(=O)Nc3onc(C)c3C)cc2)cc1` belongs 5.8%; to `CC(=O)c1cc(C#N)c(N2CC(C)OC(C)C2)nc1C` (stereo unspecified), 0.589%; to `CN(C(=O)COC(=O)CCCc1c[nH]c2ccccc12)c1c(N)n(Cc2ccccc2)c(=O)[nH]c1=O`, -3.45%.

`O=C(OCc1ccc([N+](=O)[O-])cc1)c1ccccn1`: the “activation” value was 1.88%. Still for that read-out and setting: the result for `COC(=O)Cc1[nH]n(-c2nc3ccccc3s2)c(=O)c1C(C)=Nc1ccc(OC)cc1` reads -16%. Take `CS(=O)(=O)c1ccc2nc(NC(=O)C3CCCCC3)sc2c1`: the “activation” value was 10.5%. As for `c1csc(-c2cn3c(n2)SCC3)c1`, the “activation” value was 10.9%. Same read-out and setting: to `Nc1nc(SCC(=O)Nc2ccc(Cl)c([N+](=O)[O-])c2)n[nH]1` belongs -0.898%.

As for `O=C(CSCc1ccc(Cl)cc1)N1CCCCC1`, the Potency was 6.31 µM (active).
